In PubChem BioAssay (NCI):
Where “and” joins values, the source holds several entries; their conditions need not be identical. Identical values can stand only once. Compounds without any hit were thinned out: in the full panel of roughly 79,000, 15% have a hit. Some structures have more than one record in an assay (separate samples or runs), and their calls can disagree. Calls of active or inactive are those of the source. No stated cut-off is given here; in the data, active means growth inhibition above about 70%; inactive means the rest.

Experiments:
[1] = NCI Yeast Anticancer Drug Screen. Data for the rad50 strain (AID 155);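 further: 0% = growth of vehicle-only cultures of the same strain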; conditions: S. cerevisiae rad50 strain growth inhibition, stronger effect = higher value
Outline: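 Genetically altered yeast (DNA repair pathway); compound treatment; growth inhibition vs vehicle ctrl.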

[2] = NCI Yeast Anticancer Drug Screen. Data for the mec2-1 strain (AID 157); conditions: S. cerevisiae mec2-1 strain, stronger effect = higher value
Outline: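 Readout is yeast growth inhibition, normalised to vehicle-treated controls, in the mec2-1 strain exposed to compound.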

[3] = NCI Yeast Anticancer Drug Screen. Data for the sgs1 mgt1 strain (AID 161);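 further: 0% = growth of cultures given vehicle only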; conditions: S. cerevisiae sgs1 mgt1 strain, stronger effect = higher value
Outline: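 Percent growth inhibition was derived by comparing compound-exposed mutant yeast with vehicle-exposed cultures. The strain carries alterations in DNA damage repair.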

[4] = NCI Yeast Anticancer Drug Screen. Data for the bub3 strain (AID 167); conditions: S. cerevisiae bub3 mutant strain, stronger effect = higher value
Outline: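 Yeast carrying a defined mutation is treated with each compound, and growth is compared with that of vehicle-exposed cells to give inhibition.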

[5] = NCI Yeast Anticancer Drug Screen. Data for the mlh1 rad18 strain (AID 175); conditions: S. cerevisiae mlh1 rad18 strain growth inhibition, stronger effect = higher value
Outline: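 Test agents were incubated with a yeast strain of defined genotype (DNA damage repair defect). Inhibition of growth was derived by comparison with vehicle-exposed cultures.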

[6] = NCI Yeast Anticancer Drug Screen. Data for the cln2 rad14 strain (AID 165);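 further: 0% = growth equal to vehicle treated cultures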; conditions: S. cerevisiae cln2 rad14 strain, stronger effect = higher value
Outline: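 Relative to vehicle controls, growth inhibition of compound-treated cln2 rad14 yeast was recorded.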

[7] = at 5.0 µM (retest, dose inferred, filed as 0.5)
[8] = at 50.0 µM (retest, dose inferred, filed as 5.0)

Measured: growth inhibition

O=C1C=CC(=O)N1c1ccc(N=Nc2ccccc2)cc1
86.2% (active) and -13.1% (inactive): [2]; at 50.0 µM
87% (active) and 5.75% (inactive): [4]; at 50.0 µM
89.7% (active) and 21.8% (inactive): [3]; at 50.0 µM
86.2% (active) and 7.45% (inactive): [1]; at 50.0 µM
85.5% (active) and 5.9% (inactive): [5]; at 50.0 µM
active: [1]; [7] 97% | [1]; [8] 99% | [2]; [7] 99% | [2]; [8] 99% | [3]; [7] 99% | [3]; [8] 91% | [4]; [7] 99% | [4]; [8] 91% | [5]; [7] 98% | [5]; [8] 99%

COC(=O)C1C(O)C(C)C(O)C(C)C=C(C)C2=C3C(=C(C)C(=O)c4c(O)c(c(C)c(OC(C)=O)c43)NC(=O)C(C)=C/C=C\C(C)C(O)C(C)C1O)OCO2 (stereo unspecified)
active: [3]; [8] 89%
inactive: [1]; [7] -11% | [1]; [8] -37% | [1]; at 50.0 µM 53.1% and 5.45% | [2]; [7] -14% | [2]; [8] -42% | [2]; at 50.0 µM 22.1% and -8.55% | [3]; [7] -11% | [4]; [7] -31% | [4]; [8] -27% | [4]; at 50.0 µM 37.9% and 8.2% | [5]; [7] -36% | [5]; [8] -3% | [5]; at 50.0 µM 17.6% and 8.65%
90.2% (active) and -9.2% (inactive): [3]; at 50.0 µM

COc1cc2c3c(c1)SCCC(=O)N3CCN2
active: [1]; at 50.0 µM 71.7% | [2]; at 50.0 µM 81.2% | [4]; at 50.0 µM 73.3%
inactive: [1]; [7] 17% | [1]; [8] 17% | [2]; [7] 4% | [2]; [8] 4% | [3]; [7] 15% | [3]; [8] 15% | [3]; at 50.0 µM -22.6% | [4]; [7] 0% | [4]; [8] 0% | [5]; [7] 14% | [5]; [8] 14% | [5]; at 50.0 µM 45.7%

O=S(c1cc(Br)ccc1O)c1cc(Br)ccc1O
active: [1]; [8] 99% | [1]; at 50.0 µM 99.3% | [2]; [8] 100% | [2]; at 50.0 µM 99.7% | [3]; [8] 99% | [3]; at 50.0 µM 99% | [6]; [8] 99% | [6]; at 50.0 µM 99.3% | [4]; [8] 99% | [4]; at 50.0 µM 99.3% | [5]; [7] 80% | [5]; [8] 100% | [5]; at 50.0 µM 99.5%
inactive: [1]; [7] 31% | [2]; [7] 49% | [3]; [7] 69% | [6]; [7] 39% | [4]; [7] 23%

CC(=O)Oc1ccc2c(c1)Oc1cc(OC(C)=O)ccc1C21OC(=O)c2ccccc21
24.8% (inactive) and 98.7% (active): [5]; at 50.0 µM
16.8% (inactive) and 98.2% (active): [1]; at 50.0 µM
inactive: [1]; [7] 5% | [1]; [8] 5% | [2]; [7] -3% | [2]; [8] 53% | [3]; [7] 3% | [3]; [8] 36% | [4]; [7] -1% | [4]; [8] 27% | [5]; [7] 14% | [5]; [8] 24%
19.5% (inactive) and 99.5% (active): [2]; at 50.0 µM
30.9% (inactive) and 96.8% (active): [3]; at 50.0 µM
18.6% (inactive) and 99.5% (active): [4]; at 50.0 µM

CC(C)(c1ccc(O)cc1)c1ccc(O)cc1
69.5% (inactive) and 77.6% (active): [1]; at 50.0 µM
78.1% (active) and 64.6% (inactive): [3]; at 50.0 µM
58.6% (inactive) and 81.8% (active): [2]; at 50.0 µM
inactive: [1]; [7] 5% | [2]; [7] 10% and 3% | [2]; [8] 34% and 51% | [3]; [7] -3% and 4% | [4]; [7] 30% and 5% | [4]; [8] 45% and 64% | [5]; [7] 6% and 4% | [5]; [8] 64% and 68%
59.7% (inactive) and 81.1% (active): [4]; at 50.0 µM
59% (inactive) and 83% (active): [1]; [8]
75% (active) and 51% (inactive): [3]; [8]
active: [5]; at 50.0 µM 76.6% and 87.7%

CCC(=O)OCOc1ccc(/C=C2\CCC(CN(C)C)C2=O)cc1 (stereo unspecified)
active: [1]; at 50.0 µM 93.3% | [2]; at 50.0 µM 92.6% | [3]; [8] 88% | [3]; at 50.0 µM 92.5% | [6]; at 50.0 µM 90.9% | [5]; at 50.0 µM 90.8%
inactive: [1]; [7] 30% | [1]; [8] 53% | [2]; [7] 23% | [2]; [8] 66% | [3]; [7] 40% | [6]; [7] 29% | [6]; [8] 34% | [5]; [7] 33% | [5]; [8] 66%

Cc1nnc(S(=O)(=O)c2ccc(N=Nc3c(N)nc(N)nc3N)cc2)s1
inactive: [1]; [7] 6% | [1]; [8] 20% | [1]; at 50.0 µM -5.45% | [2]; [7] 8% | [2]; [8] -5% | [2]; at 50.0 µM -13.2% | [3]; [7] -8% | [3]; [8] -9% | [3]; at 50.0 µM -9.15% | [6]; [7] 9% | [6]; [8] 4% | [6]; at 50.0 µM 68.4% | [4]; [7] -1% | [4]; [8] 7% | [4]; at 50.0 µM -23.5% | [5]; [7] 11% | [5]; [8] 7% | [5]; at 50.0 µM 6.4%

O=c1cc[nH]c2ccccc12
active: [1]; [8] 81% | [4]; [7] 71% | [4]; [8] 98% | [5]; [8] 88%
inactive: [1]; [7] 34% | [1]; at 50.0 µM 13.5% and 0% | [2]; [7] 24% | [2]; [8] 63% | [2]; at 50.0 µM 1.25% and -3.85% | [6]; [7] 6% | [6]; [8] 48% | [6]; at 50.0 µM 7.35% and -24.1% | [4]; at 50.0 µM -1.2% and -1.85% | [5]; [7] 50% | [5]; at 50.0 µM 0.7% and 0.35%
